The values below come from PubChem BioAssay.

A short description of test [1]: small molecules captured by biotinylated probe aFSTL3 – biochemical, small-molecule microarray, fluorescence 635/667, stem cell growth factor project, primary screen (AID 1064).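 Also: measures binding of the biotinylated anti-FSTL3 antibody to printed compounds.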 The note with it: higher = more signal.
Test [2] can be described thus: binders from COS7 lysate, DM2A8 probe, primary screen, torsin A project, cell lysate, small-molecule microarray, fluorescence 635/667 (AID 1065). The settings on record: higher = more signal, COS7 lysate expressing mutant human TOR1A.
The nature of test [3]: small molecules captured by biotinylated probe aFGF2 – biochemical, small-molecule microarray, fluorescence 635/667, stem cell growth factor project, primary screen (AID 1067).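 Also: measures binding of biotinylated aFGF2 protein to printed compounds on slides; z-score merges feature fluorescence and signal-to-noise across triplicate slides.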 The settings on record: higher = more signal.
Test [4] can be described thus: small molecules captured by biotinylated probe aFGF10 – biochemical, small-molecule microarray, fluorescence 635/667, stem cell growth factor project, primary screen (AID 1071).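 Also: score merges 667 nm spot intensity and signal to noise from triplicate slides.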 The note with it: higher = more signal.
The target in test [5] is Neurogenic locus notch homolog protein 2 (Homo sapiens) (UniProt Q04721). As to the kind of experiment: small molecules binding Notch2 protein – biochemical, small-molecule microarray, 635 nm fluorescence, stem cell growth factors, primary screen (AID 1073). The settings on record: higher = more signal.
The target of test [6] is Pro-neuregulin-1, membrane-bound isoform (Homo sapiens) (UniProt Q02297). As to the kind of experiment: small molecules binding neuregulin-1 protein – biochemical, small-molecule microarray, fluorescence 635/667, psychiatric disease protein project, primary screen (AID 1075).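 Also: score combines 667 nm spot fluorescence with signal to noise.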 The settings on record: NRG1 binding, 635 nm fluorescence, higher = more signal.
The subject of test [7] is Neuregulin-1 EGF-like domain. The experiment in a line: small molecules binding NRG1 EGF domain – biochemical, small-molecule microarray, 635 nm fluorescence, primary screen (AID 1081).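 Also: binding of the protein to compounds printed on small-molecule microarray slides.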 The settings on record: higher = more signal.
The nature of test [8]: FRG1 expression reporter modulators in myotubes – cell-based, C2C12 myotubes, firefly/Renilla luciferase, luminescence, FRG1 inhibition for FSHD, primary screen (AID 1084). The note with it: FRG1 promoter luciferase, higher = more signal, called active from +8 up or from −8 down.
Test [9] in a line: small molecules captured by biotinylated probe aFST – biochemical, small-molecule microarray, fluorescence 635/667, stem cell growth factor project, primary screen (AID 1086).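 Also: score merges 667 nm fluorescence with signal-to-noise of each printed compound spot.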 The note with it: higher = more signal.
A short description of test [10]: binders of probe aHhip on microarray, primary screen, stem cell growth factor project, biochemical, small-molecule microarray, fluorescence 635/667 (AID 1087).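 Also: score merges spot fluorescence at 667nm with spot signal to noise ratio.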 The note with it: higher = more signal.
Test [11] deals with PRMT1 (protein arginine N-methyltransferase 1). The experiment in a line: small molecules binding arginine methyltransferase PRMT1 – biochemical, small-molecule microarray, 635 nm fluorescence, primary screen (AID 1088).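 Also: binding of Prmt1 protein to compounds spotted on small-molecule microarray slides.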 The settings on record: higher = more signal.
Test [12] can be described thus: growth effects on S. cerevisiae YJM789 – YJM789 clinical isolate, OD600, 24 h, basal, primary screen (AID 1089).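 Also: growth of clinical yeast isolate S. cerevisiae YJM 789 seeded 1000 cells per well; test concentration not given here.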 The settings on record: higher = more signal, called active from +8 up or from −8 down.
A short description of test [13]: S. pombe growth modifiers, basal conditions – strain 972, OD600, 24 h, no modulator, primary screen (AID 1090).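 Also: basal condition with compound alone and no growth modifier present; test concentration not given here.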 The settings on record: S. pombe 972 growth, higher = more signal, called active from +8 up or from −8 down.
Test [14] is described as follows: budding yeast growth modifiers under rapamycin – strain BY4716, OD600, 96 h, primary screen (AID 1091). Also: test concentration not given here. The settings on record: S. cerevisiae BY4716 + rapamycin, higher = more signal, called active from +8 up or from −8 down.
The target in test [15] is Torsin-1A-interacting protein 2 (Homo sapiens) (UniProt Q8NFQ8). The experiment in a line: small molecules binding lysate-expressed LULL1 – cell lysate, human LULL1 lysate, 635/667 nm fluorescence, primary screen (AID 1092).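 Also: probe is lysate of COS7 cells overexpressing human LULL1; score merges per-feature 667 nm fluorescence with signal-to-noise.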 The note with it: small-molecule microarray, hLULL1 lysate binding, 635 nm fluorescence; higher = more signal.
Test [16] can be described thus: optical density change of DRC41 E. coli – strain DRC41, OD650, 24 h, E. coli filamentation project, primary screen (AID 1093).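 Also: MC1000 strain lacking acrAB efflux and sulA so SOS filamentation is blocked; test concentration not given here.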 The note with it: E. coli DRC41 growth, higher = more signal, called active from +8 up or from −8 down.
The nature of test [17]: probe aLefty2 binding to arrayed compounds – biochemical, biotinylated probe, 635/667 nm fluorescence, primary screen (AID 1094).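 Also: score merges spot fluorescence near 667 nm with spot signal-to-noise ratio.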 The note with it: small-molecule microarray, higher = more signal.
Test [18] concerns Noggin (protein binding on small-molecule microarray). As to the kind of experiment: small molecules binding Noggin protein – biochemical, 635/667 nm fluorescence, primary screen (AID 1095).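 Also: score merges 667 nm feature fluorescence with signal to noise over triplicate slides.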 The settings on record: 635 nm fluorescence, higher = more signal.
Test [19] addresses Neurogenic locus notch homolog protein 3 (Homo sapiens) (UniProt Q9UM47). As to the kind of experiment: small molecules binding NOTCH3 protein – biochemical, 635/667 nm fluorescence, primary screen (AID 1096). The settings on record: small-molecule microarray, 635 nm fluorescence, higher = more signal.
A short description of test [20]: probe aEGFR binding to arrayed compounds – biochemical, biotinylated probe, 635/667 nm fluorescence, primary screen (AID 1097).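 Also: probe is a biotinylated anti-EGFR antibody binding compounds printed on slides; score combines fluorescence near 667 nm and signal to noise of each spot.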 The note with it: small-molecule microarray, higher = more signal.

Calls of active or inactive are those of the source.

Sequence of Neurogenic locus notch homolog protein 3 (Homo sapiens) (Q9UM47 whole entry, looked up): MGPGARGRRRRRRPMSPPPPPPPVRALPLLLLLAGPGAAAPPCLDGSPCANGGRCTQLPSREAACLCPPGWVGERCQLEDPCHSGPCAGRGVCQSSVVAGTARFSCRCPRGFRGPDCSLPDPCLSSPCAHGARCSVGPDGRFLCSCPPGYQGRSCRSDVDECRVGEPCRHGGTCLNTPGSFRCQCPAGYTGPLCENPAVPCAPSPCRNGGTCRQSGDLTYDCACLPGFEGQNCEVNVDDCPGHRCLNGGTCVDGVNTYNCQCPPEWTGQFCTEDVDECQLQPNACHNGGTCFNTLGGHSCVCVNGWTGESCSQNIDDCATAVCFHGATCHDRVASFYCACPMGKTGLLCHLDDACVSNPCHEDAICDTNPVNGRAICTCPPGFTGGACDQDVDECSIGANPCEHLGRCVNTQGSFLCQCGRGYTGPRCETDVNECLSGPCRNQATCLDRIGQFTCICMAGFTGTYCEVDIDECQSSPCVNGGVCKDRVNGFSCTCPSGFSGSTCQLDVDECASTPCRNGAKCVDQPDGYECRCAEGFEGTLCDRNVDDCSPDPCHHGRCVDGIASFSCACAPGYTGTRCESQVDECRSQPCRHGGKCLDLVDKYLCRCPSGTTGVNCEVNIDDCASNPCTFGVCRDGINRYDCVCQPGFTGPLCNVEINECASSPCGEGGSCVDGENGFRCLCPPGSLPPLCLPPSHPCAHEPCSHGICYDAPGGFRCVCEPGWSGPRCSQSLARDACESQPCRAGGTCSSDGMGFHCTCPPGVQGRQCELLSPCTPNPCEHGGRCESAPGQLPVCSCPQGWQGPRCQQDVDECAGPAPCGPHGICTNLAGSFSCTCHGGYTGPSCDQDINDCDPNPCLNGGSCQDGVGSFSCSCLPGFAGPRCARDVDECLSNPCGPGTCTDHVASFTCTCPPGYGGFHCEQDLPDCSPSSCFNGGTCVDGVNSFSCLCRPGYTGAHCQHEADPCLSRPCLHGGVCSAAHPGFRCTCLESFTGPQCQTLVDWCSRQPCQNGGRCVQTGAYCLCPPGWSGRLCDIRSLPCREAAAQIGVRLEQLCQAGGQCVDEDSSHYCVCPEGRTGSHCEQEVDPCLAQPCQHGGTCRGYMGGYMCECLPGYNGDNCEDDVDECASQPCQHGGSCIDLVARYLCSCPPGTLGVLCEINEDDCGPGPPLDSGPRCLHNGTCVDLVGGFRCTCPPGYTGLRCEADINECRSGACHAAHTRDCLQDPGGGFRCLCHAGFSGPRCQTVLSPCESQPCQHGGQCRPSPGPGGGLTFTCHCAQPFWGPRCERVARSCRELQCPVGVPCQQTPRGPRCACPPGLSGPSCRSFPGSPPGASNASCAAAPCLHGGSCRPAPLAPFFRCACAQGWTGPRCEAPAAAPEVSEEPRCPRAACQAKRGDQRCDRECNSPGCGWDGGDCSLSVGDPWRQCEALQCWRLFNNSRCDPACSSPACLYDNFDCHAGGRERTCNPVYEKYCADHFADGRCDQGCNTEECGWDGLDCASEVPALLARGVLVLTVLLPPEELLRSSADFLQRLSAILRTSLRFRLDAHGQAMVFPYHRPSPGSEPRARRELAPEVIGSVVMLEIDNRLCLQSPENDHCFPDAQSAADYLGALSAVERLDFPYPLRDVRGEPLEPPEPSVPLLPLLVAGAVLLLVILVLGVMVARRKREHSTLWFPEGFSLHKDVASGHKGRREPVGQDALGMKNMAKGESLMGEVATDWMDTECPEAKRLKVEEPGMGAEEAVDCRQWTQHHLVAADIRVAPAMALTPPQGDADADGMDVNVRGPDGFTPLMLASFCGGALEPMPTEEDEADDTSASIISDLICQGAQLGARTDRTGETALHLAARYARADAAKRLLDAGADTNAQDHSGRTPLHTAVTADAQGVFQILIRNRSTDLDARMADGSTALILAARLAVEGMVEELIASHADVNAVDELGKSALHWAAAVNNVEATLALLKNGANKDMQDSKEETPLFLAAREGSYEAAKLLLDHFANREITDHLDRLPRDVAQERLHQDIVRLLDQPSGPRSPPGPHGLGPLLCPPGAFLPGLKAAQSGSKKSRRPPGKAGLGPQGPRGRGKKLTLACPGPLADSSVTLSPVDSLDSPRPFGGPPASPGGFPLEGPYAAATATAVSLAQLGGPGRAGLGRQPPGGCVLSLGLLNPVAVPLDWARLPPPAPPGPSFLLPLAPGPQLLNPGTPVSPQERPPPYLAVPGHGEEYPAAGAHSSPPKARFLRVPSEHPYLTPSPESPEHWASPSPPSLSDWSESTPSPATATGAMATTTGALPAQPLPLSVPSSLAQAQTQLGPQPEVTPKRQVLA
Sequence of Torsin-1A-interacting protein 2 (Homo sapiens) (Q8NFQ8 whole entry, looked up): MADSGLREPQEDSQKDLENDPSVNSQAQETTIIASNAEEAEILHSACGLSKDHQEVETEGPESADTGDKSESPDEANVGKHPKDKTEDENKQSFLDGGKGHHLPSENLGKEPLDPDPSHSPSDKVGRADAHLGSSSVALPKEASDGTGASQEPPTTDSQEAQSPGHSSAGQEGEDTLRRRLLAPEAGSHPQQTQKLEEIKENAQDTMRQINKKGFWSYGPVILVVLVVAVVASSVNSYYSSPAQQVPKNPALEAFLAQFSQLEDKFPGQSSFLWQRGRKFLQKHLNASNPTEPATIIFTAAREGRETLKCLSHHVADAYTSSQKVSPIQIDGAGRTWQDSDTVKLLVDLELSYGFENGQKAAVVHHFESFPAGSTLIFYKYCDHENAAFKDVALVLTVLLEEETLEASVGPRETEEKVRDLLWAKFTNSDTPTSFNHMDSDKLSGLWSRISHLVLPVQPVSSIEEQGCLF
Sequence of Pro-neuregulin-1, membrane-bound isoform (Homo sapiens) (Q02297 whole entry, looked up, the tested form may be a part, canonical isoform): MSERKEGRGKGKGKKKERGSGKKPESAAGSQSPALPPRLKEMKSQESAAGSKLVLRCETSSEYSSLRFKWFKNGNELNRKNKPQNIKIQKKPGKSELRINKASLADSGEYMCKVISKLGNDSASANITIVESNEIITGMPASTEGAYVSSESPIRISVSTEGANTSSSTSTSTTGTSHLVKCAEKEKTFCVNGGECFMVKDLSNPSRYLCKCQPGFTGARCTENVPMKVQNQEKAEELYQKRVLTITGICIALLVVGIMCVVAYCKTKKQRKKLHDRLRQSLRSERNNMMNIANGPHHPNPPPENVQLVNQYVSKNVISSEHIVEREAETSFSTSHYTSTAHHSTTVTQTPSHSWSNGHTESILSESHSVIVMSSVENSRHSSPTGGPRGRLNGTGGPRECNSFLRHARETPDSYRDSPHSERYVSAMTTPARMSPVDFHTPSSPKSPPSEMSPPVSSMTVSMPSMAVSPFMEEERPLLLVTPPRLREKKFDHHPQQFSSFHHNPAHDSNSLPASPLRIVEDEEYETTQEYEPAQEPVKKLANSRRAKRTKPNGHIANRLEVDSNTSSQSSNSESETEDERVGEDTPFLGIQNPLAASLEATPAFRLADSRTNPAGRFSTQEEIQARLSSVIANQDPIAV

Regarding `C=CCNC(=O)[C@H]1[C@@H]2C(=O)O[C@@H](c3ccccc3)[C@@H](c3ccccc3)N2[C@@H](c2ccc(O)cc2)[C@]12C(=O)N(C(=O)OCCOC)c1ccc(C#Cc3ccc(OC)cc3)cc12`, the composite z-score in [1] was 0.165; in test [2], 0.383; in test [3], 0.0106; in test [4] it was 0.978; in test [5] it was 0.759; in [6], 0.788. Further, the composite z-score in test [7] is 0.995; in test [9], 0.307; in test [10] it was -0.0672; in test [11] it was 1.42; in [15], 2.23; in [17], -0.0302. Besides, the composite z-score in test [18] came out at 0.44; in [19], 0.892; in [20], 0.0219. For the same compound, the z-score is 0.75 (inactive) in [8]; 0.622 (inactive) in test [12]; 0.074 (inactive) in test [13]; 1.66 (inactive) in test [14]; -0.866 (inactive) in test [16].

For the compound `COc1ccc(C(=O)Nc2ccc(CN3C(=O)[C@@]4(O[C@@H](CC(=O)N(CCO)Cc5ccccc5)[C@H]([Si](C)(C)c5ccc(OC)cc5)[C@H]4C)c4ccccc43)cc2)cc1`, the composite z-score is -0.0679 in test [1]; 0.378 in test [2]; -0.135 in [3]; 0.086 in test [4]; -0.769 in test [5]; 0.984 in [6]. Moreover, the composite z-score in [7] was 0.921; in test [9] it was -0.263; in test [10], -0.0074; in [11] it was 0.783; in [15], 1.5; in [17], -0.116. Further, the composite z-score was determined as 1.55 in test [18], 0.217 in test [19] and 0.0326 in test [20]. Besides, the z-score in test [8] is -2.13 (inactive); in [12] it was -0.884 (inactive); in test [13], -0.504 (inactive); in test [14] it was 1.94 (inactive); in test [16], 1.68 (inactive).

Regarding `COc1ccc(C(=O)Nc2ccc(CN3C(=O)[C@]4(O[C@H](CC(=O)N(CCO)Cc5ccccc5)[C@@H]([Si](C)(C)c5ccc(OC)cc5)[C@@H]4C)c4ccccc43)cc2)cc1`, the composite z-score is -0.284 in test [1]; 1.22 in [2]; -0.0858 in [3]; 0.792 in test [4]; 0.271 in test [5]; 0.74 in test [6]. Moreover, the composite z-score was 1.26 in test [7]; 0.276 in test [9]; -0.0994 in [10]; 1.54 in test [11]; 2.03 in test [15]; -0.235 in [17]. The composite z-score was 1.08 in test [18], 0.565 in [19] and -0.096 in test [20]. Also, the z-score was -0.228 (inactive) in test [8]; 0.517 (inactive) in test [12]; 1.03 (inactive) in test [13]; 3.41 (inactive) in test [14]; 1.6 (inactive) in test [16].

Regarding `O=C1OC[C@@H](c2ccccc2)n2cc(/C=C/c3ccccc3)cc21`, the composite z-score in test [1] was 0.0087; in [2] it was -0.382; in [3], -0.178; in [4], -0.162; in test [5], -0.924; in test [6] it was 0.895. Further, the composite z-score in [7] was 0.132; in test [9] it was -0.503; in [10], -0.306; in test [11] it was -0.329; in [15] it was -0.0278; in test [17], -0.0042. The composite z-score is -0.364 in test [18], -0.0623 in test [19] and -0.108 in test [20]. The z-score in test [8] is -0.144 (inactive); in [12], -0.154 (inactive); in [13], -2.68 (inactive); in [14], 0.614 (inactive); in test [16], 1.45 (inactive).

As to `Cc1ccc(S[C@]2(C(=O)NCc3ccccc3)CC(=O)N(Cc3ccccc3Cl)[C@@H]2c2ccc(CO)cc2)cc1`, the composite z-score in test [1] was 1.05; in test [2], -0.363; in test [3] it was -0.0639; in test [4], 0.0799; in test [5] it was -0.331; in [6], 1.26. Further, the composite z-score in test [7] was 0.79; in test [9], -0.603; in test [10] it was -0.353; in test [11] it was 1.17; in test [15] it was 2.07; in [17], 0.145. Besides, the composite z-score in test [18] is -0.761; in [19] it was -0.0303; in [20], -0.258. The z-score in [8] was -3.18 (inactive); in test [12], 0.373 (inactive); in test [13], -0.0114 (inactive); in test [14], 0.227 (inactive); in test [16] it was -2.31 (inactive).
